Measured values reported in the supplement of paper PMC8371130.
Where a name gives a salt, the structure may show the parent alone.

Test system: HL-1
Assay: relative cell viability (CellTiter-Glo) vs DMSO control (% of DMSO control); higher = more viable cells
Method in brief: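 HL-1 mouse atrial cardiomyocytes were plated in 384-well plates at 1000 cells per well together with compounds at 40, 200, 1000 or 5000 nM in 0.01% DMSO. One day later, cells went to a hypoxic workstation (1% O2) for 48 h, then were reoxygenated for 24 h in a normal incubator, or stayed in normoxia for the same time. Cell viability was read by CellTiter-Glo luminescence and normalised to vehicle-treated control cells.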

[1] = oxygen condition: hypoxia 48 h (1% O2) + reoxygenation 24 h, 40 nM
[2] = oxygen condition: hypoxia 48 h (1% O2) + reoxygenation 24 h, 200 nM
[3] = oxygen condition: hypoxia 48 h (1% O2) + reoxygenation 24 h, 1000 nM
[4] = oxygen condition: hypoxia 48 h (1% O2) + reoxygenation 24 h, 5000 nM
[5] = oxygen condition: normoxia 72 h, 40 nM
[6] = oxygen condition: normoxia 72 h, 200 nM
[7] = oxygen condition: normoxia 72 h, 1000 nM
[8] = oxygen condition: normoxia 72 h, 5000 nM

SMILES	relative cell viability [1]	relative cell viability [2]	relative cell viability [3]	relative cell viability [4]	relative cell viability [5]	relative cell viability [6]	relative cell viability [7]	relative cell viability [8]
Nc1nc(=O)c2c([nH]1)NCC(CNc1ccc(C(=O)N[C@@H](CCC(=O)O)C(=O)O)cc1)N2C=O (stereo partly drawn) [Leucovorin Calcium]	106	111	110	104	98	101	102	95.3
CCCN[C@H]1CCc2nc(N)sc2C1 [Pramipexole dihydrochloride monohydrate]	103	98.2	99.8	107	99	105	101	110
O=c1cc[nH]c(=S)[nH]1 [2-Thiouracil]	99.6	105	104	104	102	103	100	114
Cc1ccc(O)c([C@H](CCN(C(C)C)C(C)C)c2ccccc2)c1 [Tolterodine tartrate]	108	105	102	109	104	112	107	110
Cl.N=C(N)NCCC[C@H](N)C(=O)O [L-Arginine HCl]	97.5	104	104	118	100	104	108	107
C[C@@H](O)[C@H]1C(=O)N2C(C(=O)OCOC(=O)C(C)(C)C)=C(SC3CN(C4=NCCS4)C3)[C@H](C)[C@H]12 [Tebipenem pivoxil]	98.3	102	99.2	91.2	96.9	92.7	101	93.4
C[C@@H]1CC(=O)NN=C1c1ccc(NN=C(C#N)C#N)cc1 [Levosimendan]	101	103	102	108	95.9	103	105	103
CC(C)(C)NC(=O)[C@H]1CC[C@H]2[C@@H]3CC[C@H]4NC(=O)C=C[C@]4(C)[C@H]3CC[C@]12C [Finasteride]	100	106	106	117	115	110	111	113
CC[C@@H]1/C=C(\C)C[C@H](C)C[C@H](OC)[C@H]2O[C@@](O)(C(=O)C(=O)N3CCCC[C@H]3C(=O)O[C@H](/C(C)=C/[C@@H]3CC[C@H](Cl)[C@H](OC)C3)[C@H](C)[C@@H](O)CC1=O)[C@H](C)C[C@@H]2OC [Pimecrolimus]	98.7	93.8	101	104	96.8	99.1	94.7	106
CN1CCC(OC(c2ccccc2)c2ccccc2)CC1 [Diphenylpyraline HCl]	102	96.9	99.3	110	96.9	103	102	100
Cc1ccc(S(=O)(=O)NC(=O)NN2CCCCCC2)cc1 [Tolazamide]	101	103	98.3	110	102	99.1	106	117
Cc1cn(-c2cc(NC(=O)c3ccc(C)c(Nc4nccc(-c5cccnc5)n4)c3)cc(C(F)(F)F)c2)cn1 [Nilotinib]	101	81.4	107	111	105	104	104	108
CCOC(=O)[C@H](CCc1ccccc1)N[C@H]1CS[C@H](c2cccs2)CN(CC(=O)O)C1=O [Temocapril HCl]	102	102	104	112	104	77.1	102	110
CCCC(=O)[O-].[Na+] [Sodium butyrate]	103	101	99.4	107	98.7	99.2	105	107
S=c1[nH]cnc2nc[nH]c12 [Mercaptopurine]	112	104	111	99.1	103	103	108	103
c1ccc2c(CC3=NCCN3)cccc2c1 [Naphazoline hydrochloride]	97.8	111	106	109	98.8	102	106	102
OCCOCCN1CCN(C2=Nc3ccccc3Sc3ccccc32)CC1 [Quetiapine fumarate]	98.9	104	106	104	103	106	108	108
CCCc1nc(C(C)(C)O)c(C(=O)OCc2oc(=O)oc2C)n1Cc1ccc(-c2ccccc2-c2nnn[nH]2)cc1 [Olmesartan medoxomil]	93.8	99.2	94.7	105	97	98.2	96.7	95.7
COC(=O)C1=C(C)NC(C)=C(C(=O)OCCN2CCN(C(c3ccccc3)c3ccccc3)CC2)C1c1cccc([N+](=O)[O-])c1 (stereo not drawn) [Manidipine]	103	103	99.6	105	102	99.2	103	103
CNC[C@H](O)c1ccc(O)c(O)c1 [Epinephrine bitartrate]	99.2	98.8	97.2	6.86	101	102	98.4	3.42
CC1(C)S[C@@H]2[C@H](NC(=O)[C@H](N)c3ccc(O)cc3)C(=O)N2[C@H]1C(=O)O [Amoxicillin]	104	103	111	114	104	100	106	108

SMILES	relative cell viability [1]	relative cell viability [2]	relative cell viability [3]	relative cell viability [4]	relative cell viability [5]	relative cell viability [6]	relative cell viability [7]	relative cell viability [8]
C[C@@H](CN1CC(=O)NC(=O)C1)N1CC(=O)NC(=O)C1 [Dexrazoxane Hydrochloride]	98.2	105	104	106	101	96.3	92.8	94.8
CN1CCN(C2=Nc3ccccc3Oc3ccc(Cl)cc32)CC1 [Loxapine Succinate]	100	103	105	116	103	111	102	125
CCOc1ccc2nc(S(N)(=O)=O)sc2c1 [Ethoxzolamide]	100	101	96.7	105	102	98.8	102	108
CO[C@H]1C[C@@H]2CC[C@@H](C)[C@@](O)(O2)C(=O)C(=O)N2CCCC[C@H]2C(=O)O[C@H]([C@H](C)C[C@@H]2CC[C@@H](OCCO)[C@H](OC)C2)CC(=O)[C@H](C)/C=C(\C)[C@@H](O)[C@@H](OC)C(=O)[C@H](C)C[C@H](C)/C=C/C=C/C=C/1C [Everolimus]	79.5	75	73.9	87.5	70.4	66.9	66.5	69.7
CNC[C@@H](O)c1ccc(O)c(O)c1 [L-Adrenaline]	102	99.7	100	99.2	100	101	95.7	95.4
Nc1cccc2c1CN(C1CCC(=O)NC1=O)C2=O (stereo not drawn) [Lenalidomide]	108	110	109	111	113	117	117	114
CCN(CC)CCOC(=O)c1ccc(N)cc1 [Procaine]	100	102	109	108	105	104	105	110
CC(C)(Sc1cc(C(C)(C)C)c(O)c(C(C)(C)C)c1)Sc1cc(C(C)(C)C)c(O)c(C(C)(C)C)c1 [Probucol]	108	105	104	110	106	103	105	112
OC[C@@H](O)[C@@H](O)[C@H](O)[C@H](O)CO [D-Mannitol]	102	86.9	113	113	106	98.9	108	87.3
Nc1[nH]cnc2ncnc1-2 [Adenine sulfate]	101	101	105	111	113	105	110	113
Nc1cccc2c1C(=O)N(C1CCC(=O)NC1=O)C2=O (stereo not drawn) [Pomalidomide]	100	97.5	103	112	96.9	104	103	113
CSc1ccc2c(c1)N(CCC1CCCCN1C)c1ccccc1S2 (stereo not drawn) [Thioridazine HCl]	101	108	101	107	98.9	101	98.7	108
CNCCCC12CCC(c3ccccc31)c1ccccc12 [Maprotiline hydrochloride]	98.7	103	93.4	83.3	98.7	102	102	87.7
CCOC(=O)C1=C(C)NC(C)=C(C(=O)OC)C1c1cccc([N+](=O)[O-])c1 (stereo not drawn) [Nitrendipine]	95.9	106	98.1	107	107	103	104	111
C[C@]12C=CC(=O)N[C@@H]1CC[C@@H]1[C@@H]2CC[C@]2(C)[C@@H](C(=O)Nc3cc(C(F)(F)F)ccc3C(F)(F)F)CC[C@@H]12 [Dutasteride]	104	106	109	108	105	106	113	99.6
Cc1ccc(Nc2nccc(N(C)c3ccc4c(C)n(C)nc4c3)n2)cc1S(N)(=O)=O [Pazopanib HCl]	94.1	106	105	109	103	113	104	109
Cc1ncc(C[n+]2csc(CCO)c2C)c(N)n1 [Thiamine HCl]	101	107	102	112	99.4	104	106	117
CCN(CC)C(=O)/C(C#N)=C/c1cc(O)c(O)c([N+](=O)[O-])c1 [Entacapone]	101	105	103	108	100	111	103	114
N[C@@H](Cc1cc(I)c(Oc2ccc(O)c(I)c2)c(I)c1)C(=O)O [Liothyronine Sodium]	105	108	111	109	103	102	108	107
N=C(N)NC(=O)c1nc(Cl)c(N)nc1N [Amiloride hydrochloride dihydrate]	101	106	107	118	101	102	106	111
